From PubChem BioAssay (NCI)
This is part of a sample that, as a whole, favours compounds with a hit. Of some 83,000 tested, about 20% had one in any assay.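 Treatment: one concentration, 48 hours, 96-well format. Scoring: percent growth, with anything below 10 considered active.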 Calls of active or inactive are those of the source.

System: SK-MEL-28 melanoma
Assay: NCI-60 one-dose screen, 48 h (100 = growth as untreated, 0 = no growth, -100 = all killed)
Details: 10 µM unless noted
Description: Growth inhibition of the SK-MEL-28 human tumor cell line is measured as a screen for anti-cancer activity. Cells are grown in 96 well plates and exposed to the test compound for 48 hours. Compounds are tested at a single concentration, which is 10^-5 M for most compounds. The reported endpoint is percent growth (GI% or GIPRCNT), where numbers from 0 - 100% represent growth inhibition, and numbers from -100% - 0 represent cell death. For example, a value of 40 represents 60% growth inhibition. A value of 0 means no net growth occurred over the course of the experiment. A value of -40 indicates 40% of cells at the beginning of the experiment died by the end of the experiment. A value of -100 means all cells are dead at the end of the experiment.
NCI-60 Human Tumor Cell Lines Screen was performed using the standard one-dose NCI protocol, which is described in more detail at https://dtp.cancer.gov/discovery_development/nci-60/default.htm.
Compounds with GIPRCNT values below 10 were considered active. Activity score was based on GIPRCNT using the following formula: […]
Score is 0 for GIPRCNT values of 100 or above, 50 for GIPRCNT values of 0, and 100 for GIPRCNT values of -100.

SMILES	growth
Fc1cc(-c2cnc3nonc3n2)c(Cl)cc1Cl	91.8% (inactive)
COc1ccc2nc(-c3ccc(-c4noc(-c5ccc(Cl)cc5)n4)cc3)[nH]c2c1	79.7% (inactive)
COc1ccc(N=C2CSc3nnc(-c4cc(F)c(Cl)cc4Cl)n3N2)cc1	-31.3% (active)
CC(C)(C)OC[C@@H]1N=C(c2ccc(Br)cc2)Nc2nc3ccccn3c2C1=O	68.6% (inactive)
COc1cc(NC(=O)CSc2nc3ccc(Cl)cc3c(=O)n2-c2ccccc2)cc(OC)c1OC	97.2% (inactive)
CCCCCCCCN=C(NCCCCCCCC)SCc1cccc2ccccc12	-87.8% (active)
Cc1ccncc1NC=O	112% (inactive)
CN(C)CC(=O)c1ccc2cc(Br)c3ccccc3c2c1	99.1% (inactive)
Cc1cccc(N=NC(=S)NNc2cccc(C)c2)c1	125% (inactive)
CCOC(=O)N1C2CCC(C2)N1C(=O)OCC	97.4% (inactive)
S=C(Nc1ccc(Cl)cc1)Nc1ccc(Cl)cc1 (tested in a mixture with another compound)	25.8% (inactive)
CC(=O)C1CCC2C3CC(C)=C4CC(O)CCC4(C)C3CCC12C (stereo not given)	105% (inactive)
c1coc(CNc2c3ccccc3nc3ccccc23)c1	97.7% (inactive)
CC(C)CC1NC(=O)C(CC(C)C)N(CO)C1=O (stereo not given)	121% (inactive)
C=C(C)[C@@H]1CC[C@]2(C(=O)NS(=O)(=O)c3ccccc3)CC[C@]3(C)[C@H](CC[C@@H]4[C@@]5(C)CC[C@H](OC(=O)NS(=O)(=O)c6ccccc6)C(C)(C)[C@@H]5CC[C@]43C)[C@@H]12	-16.3% (active)
CCN(CC)CC(=O)Nc1c(C)ccc(N)c1C	107% (inactive)
C=C1C(=O)O[C@H]2[C@H]1CC/C(COC(=O)NCc1cccc(OC)c1)=C\CC[C@@]1(C)O[C@@H]21	22.5% (inactive)
Nc1ncnc2c1N=C(c1ccc3c(c1)OCO3)CC(c1ccc(Cl)cc1)N2 (stereo not given)	88.5% (inactive)
COc1ccc(-c2conc2-n2nc(-c3ccccc3)nc2-c2ccccc2)cc1	108% (inactive)
COc1cc2c(c(OC)c1O)C(=O)C(OC)C(c1ccc(O)c(O)c1)O2 (stereo not given)	56.2% (inactive)

SMILES	growth
CC(C)(C)[Si](C)(C)OC1[C@@H](O[Si](C)(C)C(C)(C)C)[C@@H](CNC(=O)NC(=O)NC(=O)CI)O[C@H]1n1cnc2c(NC(=O)Nc3ccccc3)ncnc21 (stereo not given in full)	125% (inactive)
OC(CCCCCCCCC(O)CN1CCc2ccccc2C1)CN1CCc2ccccc2C1 (stereo not given)	108% (inactive)
NNc1ccc(S(N)(=O)=O)cc1	108% (inactive)
COc1cccc(N2CCN(c3ncnc4cc[nH]c34)CC2)c1	80.8% (inactive)
Cn1cnc([N+](=O)[O-])c1S(=O)(=O)Oc1cccc2ccccc12	85.1% (inactive)
Clc1ccc(Cl)c(N=Cc2ccc3c(c2)OCO3)c1	116% (inactive)
C=CCOC(=O)C1=C(C)NC2=C(C(=O)CC(C)(C)C2)C1c1ccc(OC)cc1 (stereo not given)	104% (inactive)
CCOC(=O)Cn1c(-c2nonc2NC(=O)c2ccccc2F)nc2ccccc21	71.1% (inactive)
CCN(CC)c1ccc(/C=N/N=C(N)N)cc1	61.7% (inactive)
CN(C)c1nc(-c2ccco2)n2nc(-c3ccc(Cl)cc3)cc2n1	94.8% (inactive)
CCN(CC)c1cc(C)c(Cc2c(OC)ccc3ccccc23)cc1C	100% (inactive)
C(=Nc1ccc(-c2ccc(N=Cc3ccccc3)cc2)cc1)c1ccccc1	99.9% (inactive)
COc1cc(C2CC(c3ccc(C)cc3)=NN2C=O)ccc1Oc1ccnc2cc(Cl)ccc12 (stereo not given)	101% (inactive)
FC(F)(F)c1cc(-c2nnc3n2N=C(Cl)CS3)cc(C(F)(F)F)c1	134% (inactive)
CCSc1cnnc2ccccc12	107% (inactive)
COc1ccc(/C=C/c2nc3ccccc3c(=O)n2-c2ccc(C#Cc3ccc(C(C)(C)C)cc3)cc2C)c(OC)c1	109% (inactive)
CCCCCCCC/C=C/CCCCCCCC1=NC(C)(C)CN1c1ccccc1	103% (inactive)
COc1ccc(/C=C(\C#N)c2cc(OC)c(OC)c(OC)c2)cc1	56.6% (inactive)
N/C(=N\OC(=O)c1ccccc1)C(C(=O)NOC(=O)c1ccccc1)C1CCCCC1 (stereo not given)	93.3% (inactive)
COc1ccc(Nc2nc(N)nc3c(=O)[nH]ccc23)cc1	124% (inactive)
